Assay results from PubChem BioAssay.
Active and inactive are the calls of the source.

Assay: E. coli acrAB mutant growth effects, primary screen, E. coli filamentation inducers, strain DRC39, OD650, 48 h (AID 1179);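 also: screen aims at cell division blockers that make cells filament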
Conditions: E. coli DRC39 delta-acrAB growth, higher = more signal, called active from +8 up or from −8 down

z-score, inactive:
COc1cc2c(cc1O)C(C1CC1)N(Cc1cccc(OC(F)(F)F)c1)CC2 (stereo unspecified) -0.0239
C=CC[C@]1(C(=O)N2CCOCC2)COC(c2ccc(OCCCO)cc2)=N1 0.46
C=CC[C@]1(C(=O)N2CCCCC2)N=C(c2ccc(OCCCO)cc2)O[C@H]1c1ccccc1CN=[N+]=[N-] 1.11
COc1ccc(CCNC(=O)[C@@]2(Sc3ccc(C)cc3)CC(=O)N(Cc3ccccc3C(F)(F)F)[C@@H]2c2ccc(CO)cc2I)cc1 0.189
O=C1N(CCS(=O)(=O)c2ccccc2)c2ccccc2[C@H]2OC(c3ccc(OCCCO)cc3)=N[C@@]12Cc1ccccc1 1.13
CCCCC[C@H]1OC[C@@]23C=C(Br)[C@@H](CC12)[C@@]1(CO1)C3=O (stereo partly specified) -0.666
COC(=O)[C@@]1(Cc2ccc(OC)cc2)[C@H]2c3cc(C(=O)N(C)C)n(Cc4ccc(OC(F)(F)F)cc4)c3C[C@H]2CN1C(=O)c1ccccc1 -0.804
CCC#CCN(Cc1ccccc1Br)[C@H](/C=C/C1CC1)[C@@H](O)Cc1ccccc1 0.706
CC[C@@H]1O[Si](C(C)C)(C(C)C)c2c1cc(-c1cc(C)c(OC)c(C)c1)nc2-c1ccc(Oc2ccccc2)cc1 0.424
CCCNC(=O)[C@@]1(C)c2ccccc2C(=O)N(c2ccc(C)cn2)[C@H]1c1ccc(CO)cc1 -0.586
[N-]=[N+]=Nc1ccccc1[C@@H]1OC(c2ccc(OCCCO)cc2)=N[C@]1(Cc1ccccc1)C(=O)N1CCCCC1 0.174
